The sample as a whole holds a higher share of hits than the screen did.
Shiga toxin inh: A qHTS for Small Molecule Inhibitors of Shiga Toxin. Vero cells, Shiga toxin protein synthesis inhibition reporter. actives 9.2% (n = 290,000). inhibition, % at 38.7 µM; in the data active = inhibition mostly above about 28%, no sharp cut-off; inactive = mostly below about 43%; note: 0% is about no effect
MARV entry inh: qHTS for inhibitors of binding or entry into cells for Marburg Virus; Marburg virus pseudotyped entry inhibition, cell reporter; Potency, µM (top dose mostly 37.8 µM), inactives show at the highest dose activity change, negative = inhibition, actives largely listed as inhibitors; actives 1.8% (n = 300,000); AID 540276, 2011; calls by dose curve; tested in HEK293 cells; note: potency is the fitted concentration of half-maximal effect; % is set by controls: 0 for no effect and ±100 for the full control effect
LASV entry inh: qHTS for Inhibitors of binding or entry into cells for Lassa Virus. Lassa virus pseudotype entry inhibition, cell reporter. Potency, µM (titrated, usually from 37.9 µM), for the others: top-dose activity change, negative = inhibition, usual class: inhibitors. actives 1.2% (n = 300,000). AID 540256, 2011; calls by dose curve; tested in HEK293 cells; note: potency is the fitted concentration of half-maximal effect; % is set by controls: 0 for no effect and ±100 for the full control effect; nearly all actives have a fitted effect of over 50% in size
CHX counter: Cycloheximide Counterscreen for Small Molecule Inhibitors of Shiga Toxin; max response, %; AID 2314, 2010; actives 12% (n = 300,000); cell reporter, cycloheximide protein synthesis inhibition counterscreen; in the data active = max response mostly above about 13%, no sharp cut-off; inactive = mostly below about 14%; note: read at 38.3 µM for the half of the compounds with a filed dose; 0% is about no effect
AMA1-RON2 inh: qHTS for Inhibitors of AMA1-RON; Towards Development of Antimalarial Drug Lead: Primary Screen; Plasmodium falciparum AMA1 (3D7) - RON2 peptide interaction; AlphaScreen AMA1-biotinylated RON2 peptide binding; Potency, µM (doses to about 58.2 µM), for inactives: top-dose activity change, negative = inhibition, actives largely listed as inhibitors; actives 0.2% (n = 360,000); active = well fitted inhibition curve with a large enough effect; inconclusive = small, poorly fitted or top-dose-only effect; inactive = no such curve, though single readings can be large or run the other way;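 note: potency is the fitted concentration of half-maximal effect; 0% = vehicle wells and -100% = peptide control; nearly all actives have a fitted effect of over 45% in size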
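AMA1 (3D7) with his tag at 25 nM final met compounds first, then biotinylated RON2 peptide at 25 nM; detection used donor plus acceptor beads, 10 µg/mL apiece, read by AlphaScreen after 30 min at room temperature.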
* hit, by the source's call; u = inconclusive; x = not tested or not shown; + = active, no number; [ ] = dose if it differs, or a comment.

SMILES	Shiga toxin inh	MARV entry inh	LASV entry inh	CHX counter	AMA1-RON2 inh
O=C(Nc1cnn(Cc2ccc(F)cc2)c1)c1cc(-c2ccco2)on1	13.2	u	0.8%	11.7*	17.2%
CCCOc1cccc(/C=N/NC(=O)c2csc(C)c2C)c1	2.3	-4.7%[46.1 µM]	-6.5%	14.0	26.3%
Cc1ccc2c(C)c(C(=O)Nc3cccnc3)oc2c1	-5.2	u	-10.8%	20.0	1.9%
C=CCOC(=O)C(C(C)=O)C(NC(=O)OC)c1ccc(Cl)cc1 (stereo unspecified)	x	-10.3%[14.2 µM]	x	x	x
C/C(=N/NC(=O)c1cccs1)c1cccs1	75.8*	u	-3.0%[46.1 µM]	42.7*	38.2%
Cc1cnc(NC(=O)c2cc(-c3ccccc3)nn2-c2ccccc2)s1	x	x	x	x	-5.7%
Cc1ccc(C)c(NS(=O)(=O)c2cc3c4c(c2)CC(=O)N4CCC3)c1	-3.0	x	x	-3.9	-5.0%
O=C(Nc1cccc2nsnc12)c1cccs1	99.3*	28.5%	u	35.2*	-0.7%
CC(=O)Nc1ccc(/C=N/N2C(C)CCCC2C)cc1 (stereo unspecified)	21.9	-1.6%[46.1 µM]	-1.2%	15.9*	7.3%
Cc1ccc2nc(-c3ccc(NC(=O)CNC4CC4)cc3)sc2c1	95.0*	x	x	42.1*	u
C/C(=N/OC(=O)c1ccc(C)cc1)C(=O)c1ccc(Br)cc1	-12.5	x	x	1.2	15.2%
CC(=O)N1CCN(CC(=O)Nc2ccc([N+](=O)[O-])cc2Br)CC1	3.8	-9.0%[46.1 µM]	25.5%	5.0	9.9%
Fc1ccc(-c2cc(C(F)(F)C(F)F)[nH]n2)cc1	64.6*	-8.1%[14.2 µM]	5.6%	27.0*	-7.8%
O=C(NC(=S)Nc1ccc(CN2CCOCC2)cc1)c1cc2ccccc2o1	20.5	x	x	5.7	1.7%
O=C(Nc1ccc(N2CCOCC2)nc1)c1ccccc1Cl	27.7	3.5%	14.4%	28.8*	-22.0%
CC(C)c1ccc(/C=C/C(=O)NC2=NCCS2)cc1	43.6*	0.0%	x	43.7*	x
COc1ccc(OC)c(C(=O)Cn2nnc3ccccc3c2=O)c1	-5.3	13.1%	17.5%	-2.7	4.4%
CCN1CCN(C(=O)COCc2cc(-c3ccc4c(c3)OCO4)on2)CC1	27.2	-0.9%[46.1 µM]	u	21.9*	8.9%
Cc1[nH][nH]c(=O)c1N=Nc1ccccc1C#N	39.6	x	x	49.7*	x
C[C@@H]1CN([C@H](C)CO)C(=O)CCCn2cc(nn2)CO[C@H]1CN(C)S(=O)(=O)c1ccccc1F	x	x	x	x	5.2%
CCNc1ccc(N=Nc2c(C)n(C)n(-c3ccccc3)c2=O)cc1	39.9	u	26.0%	21.1*	-18.3%
Cc1ccc2nc(Cl)c3cc(C(=O)NCCCN4CCCC4)sc3c2c1	-12.4	10µM*	-18.4%[46.1 µM]	-2.0	-10.2%
Cc1c(Cl)cccc1NC(=O)CNCc1ccccc1F	13.4	-26.5%[46.1 µM]	6.5%[46.1 µM]	0.9	-11.1%
Cc1nc2ccc(NC(=O)COc3ccccc3)cc2s1	32.7	u	11.2%	22.8*	-11.5%
CC(C)c1ccc(NC(=O)c2ccc(CN3CC(=O)N4CCCCC4C3=O)cc2)cc1 (stereo unspecified)	x	x	12.0%[46.1 µM]	x	x
SMILES	Shiga toxin inh	MARV entry inh	LASV entry inh	CHX counter	AMA1-RON2 inh
O=S(=O)(c1ccc2nc(COc3ccc(Cl)cc3Cl)[nH]c2c1)N1CCOCC1	22.1	-21.6%	-1.2%	14.5*	-0.8%
O=C(/C=C/c1ccccc1)Nc1ccc(Br)cn1	+	x	x	31.0*	-7.4%
CCOc1ccc(N(CC(=O)NCc2ccccc2)S(C)(=O)=O)cc1	68.1*	25.8%	-3.7%	26.3*	6.1%
Cc1ccc(NC(=O)CSc2n[nH]c(-c3ccc(F)cc3)n2)cc1F	x	x	-20.4%[46.1 µM]	x	x
O=C(Nc1ccc(Br)cc1)C1CCN(S(=O)(=O)c2cccc3nsnc23)CC1	x	8.3%[46.1 µM]	u	x	x
Cc1cccc(-n2ncc3c(N4CCN(CCO)CC4)ncnc32)c1	x	x	12.0%[46.1 µM]	x	x
COc1ccc(CCNC(=O)C2CC(c3ccccc3[N+](=O)[O-])=NO2)cc1 (stereo unspecified)	51.6	x	x	48.8*	-2.3%
Cc1ccc2c(c1)-c1cc(C)nn1C(c1ccc3c(c1)OCO3)N2 (stereo unspecified)	28.5	6.7%	-3.6%	16.0*	6.8%
COc1ccccc1CNC(=O)CN(C)S(=O)(=O)c1ccc(F)cc1	2.4	-3.7%[46.1 µM]	-12.1%	0.8	6.0%
O=C(OCc1ccc(Cl)c(Cl)c1)c1cccnc1Cl	25.5	9.1%[46.1 µM]	6.5%	23.2*	157.0%
CCN1C(=O)[C@@H]2[C@@H](c3ccc(-c4ccc(F)cc4)cc3)N3CCCC[C@@]3(C(=O)OC)[C@@H]2C1=O	x	x	x	x	-10.7%
C/C(=N\NC(=O)c1ccco1)c1ccc(NC(=O)c2cccs2)cc1	129.5*	-4.8%	2.4%	64.2*	5.5%
CCOc1ccccc1N(CC(=O)O)S(=O)(=O)c1ccccc1	-9.0	16.1%	15.8%	-1.0	3.9%
CCS(=O)(=O)c1nc(S(=O)(=O)c2ccc(C)cc2)c(NCCCOC)s1	x	-6.9%[46.1 µM]	u	x	x
CCc1ccc2oc(C(=O)NCc3ccccc3)cc(=O)c2c1	x	u	17.3%[46.1 µM]	x	x
Cc1ccc(Cc2c(C)nc3nc(SCC(=O)NCCC(C)C)nn3c2C)cc1	x	-4.2%[46.1 µM]	19.8%[46.1 µM]	x	x
CC(NC(=O)c1sc2cc([N+](=O)[O-])ccc2c1Cl)C(C)(C)C (stereo unspecified)	1.9	4.2%	6.7%	-1.8	-23.3%
CC(=O)Nc1ccc(S(=O)(=O)Nc2nc3c(s2)CCCC3)cc1	58.2*	-1.4%	0.3%	17.6*	0.3%
O=C(N/N=C/c1ccccn1)c1cc(-c2ccccc2)nc2ccccc12	26.4	x	x	7.1	78.1%
Clc1ccc(OCCn2cnc3ccccc32)cc1	23.5	4.1%	2.7%	14.4	-2.5%
COc1cccc(NC(=O)CN(C)C(=O)Cn2c(=O)oc3ccccc32)c1	x	6.4%	-3.5%	x	17.8%
CCN(C(=O)COC(=O)c1cccnc1SC)C1CCS(=O)(=O)C1 (stereo unspecified)	-12.3	0.3%	-11.3%	-2.6	17.1%
O=C(NCCCNC(=O)c1ccc(-c2cc(Cl)ccc2Cl)o1)c1cnccn1	-3.2	x	x	-0.9	3.4%
O=C(O)/C=C/C(=O)Nc1ccc2c(c1)C(=O)c1ccccc1C2=O	134.7*	x	x	62.2*	-5.9%
CN(C)S(=O)(=O)N1CCc2ccc(NC(=O)c3ccc(C(F)(F)F)cc3)cc2C1	x	x	x	27.2*	-0.4%
SMILES	Shiga toxin inh	MARV entry inh	LASV entry inh	CHX counter	AMA1-RON2 inh
O=C(Cc1ccccc1)NNC(=O)c1ccc(Br)o1	2.0	x	x	-2.2	35.3%
O=C(CN1C(=O)COc2ccc(S(=O)(=O)N3CCOCC3)cc21)N1CCN(c2ccc(F)cc2)CC1	x	5.5%[46.1 µM]	-0.4%[46.1 µM]	x	x
CCN(CC)c1ccc(NC(=O)c2ccccc2F)cc1	71.2*	u	u	37.8*	-2.7%
Cc1cc(/C=N/NC(=O)c2cc3ccccc3o2)c(C)n1C	3.0	x	x	10.8	102.4%
O=C(NCCc1ccc(F)cc1)NC12CC3CC(CC(C3)C1)C2	119.8*	x	x	64.5*	-7.9%
C=CCNC(=O)c1cc(-c2ccc(Br)cc2)on1	89.0*	u	-16.5%	24.2*	-1.6%

Compound activity deposited in PubChem by National Center for Advancing Translational Sciences (NCATS).
